Assay results as given in ChEMBL document CHEMBL4513216, “Probing the Open Global Health Chemical Diversity Library for Multistage-Active Starting Points for Next-Generation Antimalarials” (ACS Infect Dis, 2020).
About 8,600 (12%) of roughly 69,000 compounds showed an effect of 50% or more. The list comes from a sample in which strong results are over-represented; it also holds similar structures and randomly drawn compounds.

System: Plasmodium berghei
Assay: Screen against P. berghei liver stage (PbLuc), transformed with Luciferase, at 10uM
Type: functional, HepG2
Settings: tested at 10 uM

**Q.** With `CC(C)CN1CCC(NC(C)c2ccccc2-n2cccn2)CC1` (stereo unspecified) as the molecule, how does the INHIBITION read?
**A.** 89.1%

**Q.** `CCN(CC)CC(=O)N1CCN(CCCc2ccncc2)CC1` was tested. Which INHIBITION did it give?
**A.** 66.5%

**Q.** `CCC(C(=O)Nc1ccc(-c2nc(C)n[nH]2)cc1)N1CCCC1=O` (stereo unspecified) was tested. Which INHIBITION did it give?
**A.** 59.1%

**Q.** How did the INHIBITION turn out when `Cc1noc(C)c1S(=O)(=O)NCC(C)(O)c1ccc2c(c1)OCO2` (stereo unspecified) was run?
**A.** 31.3%

**Q.** With `O=C(C1CCCCO1)N1CCc2ncnc(NCCO)c2CC1` (stereo unspecified) as the molecule, how does the INHIBITION read?
**A.** 25.8%

**Q.** With `c1cc(-c2nnc3sc(CCN4CCCC4)nn23)ccn1` as the molecule, how does the INHIBITION read?
**A.** 46.1%

**Q.** How did the INHIBITION turn out when `CC(C)(CO)Nc1ccc(-c2nc(-c3ccccc3F)no2)cn1` was run?
**A.** 91.3%

**Q.** With `Fc1ccc(OCCCN2CCOC(Cn3cncn3)C2)cc1` (stereo unspecified) as the molecule, how does the INHIBITION read?
**A.** 19.4%

**Q.** For `CCOc1ccc(C#N)cc1NCC(=O)OC`, which INHIBITION is on record?
**A.** -38.7%

**Q.** With `CCC=C(C)C(=O)N1CSCC1C(=O)N(C)CCc1ccncc1` (stereo unspecified) as the molecule, how does the INHIBITION read?
**A.** -16.7%

**Q.** Which INHIBITION does the source give for `CCS(=O)(=O)N1CCCC(n2nnn(-c3ccccc3)c2=O)C1` (stereo unspecified) here?
**A.** -8.5455%

**Q.** For `CN(Cc1ccc(Cl)c(F)c1)C(=O)c1ccncc1F`, which INHIBITION is on record?
**A.** 36.2%

**Q.** With `CCN(CC)C(CNCc1ccc(O)cc1)c1ccco1` (stereo unspecified) as the molecule, how does the INHIBITION read?
**A.** 77.8%

**Q.** How did the INHIBITION turn out when `CC(NC(=O)COC1CCCC1)c1nc(-c2ccccc2)c[nH]1` (stereo unspecified) was run?
**A.** -43.3%

**Q.** For `COc1cccc(N2CCN(Cc3nccn3C(C)C)CC2=O)c1`, which INHIBITION is on record?
**A.** 59.5%

**Q.** Which INHIBITION does the source give for `Cc1ncccc1CNC1CCCN(Cc2noc(C3CC3)n2)C1` (stereo unspecified) here?
**A.** 46.2%

**Q.** Which INHIBITION does the source give for `CC(C)CNC(=O)COc1cccc[n+]1[O-]` here?
**A.** -12.1%

**Q.** `Nc1nc(CC(=O)N2CCCC(CCc3cccc(F)c3)C2)cc(=O)[nH]1` (stereo unspecified) was tested. Which INHIBITION did it give?
**A.** 7.3%

**Q.** For `CN(Cc1nc(-c2ccoc2)no1)C1CCCN(c2cccnn2)C1` (stereo unspecified), which INHIBITION is on record?
**A.** 7.12%

**Q.** How did the INHIBITION turn out when `CC(C)N(C(=O)Cn1c(-c2ccco2)cc2cccnc21)C(C)C` was run?
**A.** 39.3%

**Q.** `CN(Cc1ccccc1)C(=O)CCN1C[C@H](C2CC2)[C@@H](N(C)C)C1` was tested. Which INHIBITION did it give?
**A.** 14.9%

**Q.** Which INHIBITION does the source give for `CC(CNC(=O)N1CCN(CC(F)F)CC1)Cc1cccs1` (stereo unspecified) here?
**A.** -13.2%

**Q.** With `Cc1cc(CN2CCCC2Cn2cccn2)no1` (stereo unspecified) as the molecule, how does the INHIBITION read?
**A.** 9.2%

**Q.** For `Cc1cnn(CC(C)NCc2cccnc2)c1` (stereo unspecified), which INHIBITION is on record?
**A.** -3%

**Q.** How did the INHIBITION turn out when `O=C(NCc1ccccn1)[C@@]12CCO[C@@H]1CCN(c1ncccn1)C2` was run?
**A.** 41.2%

**Q.** Which INHIBITION does the source give for `CCCn1ncc(CN(Cc2cccnc2)Cc2cccs2)c1C` here?
**A.** -4.87%

**Q.** With `CN(C)CCCNC(=O)c1cc(Cl)ccc1Cl` as the molecule, how does the INHIBITION read?
**A.** 4.93%

**Q.** With `Fc1ccc(CN2CCCCC2Cn2cncn2)c2ncccc12` (stereo unspecified) as the molecule, how does the INHIBITION read?
**A.** 21.6%

**Q.** `COc1cc(C2SCC(=O)Nc3n[nH]cc32)cc(OC)c1O` (stereo unspecified) was tested. Which INHIBITION did it give?
**A.** 60.7%

**Q.** How did the INHIBITION turn out when `CC(C)NC(=O)C(NC(=O)N1CCN(c2ccc(Cl)cc2)CC1)C(C)C` (stereo unspecified) was run?
**A.** -9.39%

**Q.** With `Cn1cc(CNC2CC3(CCN(CC4CC4)CC3)c3ccccc32)cn1` (stereo unspecified) as the molecule, how does the INHIBITION read?
**A.** -40.4%
